Reference: PubChem BioAssay (Tox21)
Several values for one entry are separate records, joined by “and”; a condition that tells them apart may be missing. Equal values may be shown once. Results filed as inconclusive are left out. Entries that show only a call come without a potency. The source holds several records for some structures; these can differ, active in one and inactive in another. Activity calls are given as the source filed them. Calls follow the shape of the full dose curve.

experiment: qHTS assay to identify small molecule agonists of H2AX - cell viability counter screen (AID 1224847); settings: CHO-K1 viability, CellTiter-Glo luminescence, 3 h; series mostly up to 154 µM; activity change, negative = cytotoxicity: at the top concentration; also: nearly all actives have a fitted effect of over 30% in size; as to activity change, negative = cytotoxicity: top concentration of the series differs between compounds
From the text: National Center for Advancing Translational Sciences [NCATS]
NIH Chemical Genomics Center [NCGC]
U.S. Environmental Protection Agency [EPA]
National Institutes of Environmental Health Sciences [NIEHS]
National Toxicology Program [NTP]
U.S. Food and Drug Administration [FDA]
HTRF phospho-H2AX (Ser139) assay (Cisbio Bioassays, US) enables the quantitative detection of the histone variant H2AX when phosphorylated on serine 139. When double-stranded DNA breaks, either by ionizing radiation or endogenous physiological processes, H2AX becomes phosphorylated at Ser139. This phospho-Ser139 serves as a sensitive biomarker for the detection of such breaks, localizing the site of DNA repair. So, HTRF phospho-H2AX Ser139 is a pertinent assay to study genome stability, the cell cycle, DNA repair, and it serves as a biomarker for cancer, and to understand aging. Wild type CHO-K1 cells were used to identify the inducers of Phospho-H2AX Ser 139 from the Tox21 compound collections. Also cytotoxicity of the Tox21 10K compound library against the CHO-K1 cell line was tested by measuring the cell viability using CellTiter-Glo assay (Promega, Madison, WI).
Tox21 Assay Protocol Summary:
The CHO-K1 cells suspended in culture medium containing 10% FBS were dispensed at 1000 cells/ 3 ul/well in 1536-well white wall/solid bottom plates (Greiner Bio-One North America, NC) using a Multidrop Combi (Thermo Fisher Scientific Inc., Waltham, MA). After the assay plates were incubated at 37C overnight, 23 nl of compounds at 15 concentrations (from 5-48 columns) or positive control (from 1 to 4 columns) were transferred to the assay plates using a Pintool station (Wako, San Diego, CA) into each well resulting in a final DMSO concentration of 0.76%. After 3hr incubation at 37C, 3 uL/well CellTiter-Glo luminescent cell viability reagent (Promega Corporation, Madison, WI) was added using a Flying Reagent Dispenser (FRD) (Aurora Discovery, CA). After incubation at room temperature for 30 min, the luminescence intensity was read using a ViewLux plate reader (PerkinElmer, Waltham, MA).
Potency is read from the fitted curve at half-maximal effect.

Row | Compound | Potency | activity change, negative = cytotoxicity
1 | COc1cc([C@@H]2c3cc4c(cc3[C@H](O)[C@H]3COC(=O)[C@H]23)OCO4)cc(OC)c1OC | inactive | 
2 | CC(C)CC(C)(O)C#CC(C)(O)CC(C)C (stereo not given) |  | -10.7% (inactive)
3 | COc1c(Cl)c(Cl)c(Cl)c(Cl)c1Cl | inactive | 
4 | CC(C(=O)O)c1cccc(C(=O)c2ccccc2)c1 (stereo not given) | inactive | 
5 | Cc1c(C(N)=O)cc([N+](=O)[O-])cc1[N+](=O)[O-] | inactive | 
6 | O=C(COc1ccc(Cl)cc1)N1CCN(Cc2ccc3c(c2)OCO3)CC1 | 101 µM (active) and inactive | 
7 | OC1CCCCCCCCCCC1 | inactive | 
8 | CN(C)CCN(Cc1cccs1)c1ccccn1 | inactive | 
9 | O=C(c1ccc(OCCN2CCCCC2)cc1)c1c(-c2ccc(O)cc2)sc2cc(O)ccc12 | 113 µM (active) and inactive | 
10 | C#C[C@]1(O)CC[C@H]2[C@@H]3CCc4cc(OC)ccc4[C@H]3CC[C@@]21C | 45 µM (active) | 
11 | COC(=O)C1=C(C)NC(C)=C(C(=O)OCCN(C)Cc2ccccc2)C1c1cccc([N+](=O)[O-])c1 (stereo not given) | 44.7 µM (active) and 49.2 µM (active) | 
12 | C[Si](C)(C)O[Si](C)(C)C | inactive | 
13 | CCCCOCCOCCO | inactive | 
14 | OC[C@H]1O[C@@H]2O[C@H]3[C@H](O)[C@@H](O)[C@@H](O[C@H]4[C@H](O)[C@@H](O)[C@@H](O[C@H]5[C@H](O)[C@@H](O)[C@@H](O[C@H]6[C@H](O)[C@@H](O)[C@@H](O[C@H]7[C@H](O)[C@@H](O)[C@@H](O[C@H]8[C@H](O)[C@@H](O)[C@@H](O[C@H]1[C@H](O)[C@H]2O)O[C@@H]8CO)O[C@@H]7CO)O[C@@H]6CO)O[C@@H]5CO)O[C@@H]4CO)O[C@@H]3CO | inactive | 
15 | Cn1cnc([N+](=O)[O-])c1Sc1ncnc2nc[nH]c12 |  | -4.92% [at 70.9 µM] (inactive)
16 | NNc1ccc(C(=O)O)cc1 | inactive | 
17 | CCOCCOCCO |  | 0.485% (inactive)
18 | CCOC(=O)C(C#N)=C(c1ccccc1)c1ccccc1 | inactive | 
19 | CN(C)C(=N)N=C(N)N | inactive | 
20 | CCCc1c(OCCCCc2nn[nH]n2)ccc(C(C)=O)c1O | inactive | 

Row | Compound | Potency | activity change, negative = cytotoxicity
21 | CC(=O)C1(C)CC2=C(CCCC2(C)C)CC1C (stereo not given) | inactive | 
22 | Cc1c(OCC(F)(F)F)ccnc1CS(=O)c1nc2ccccc2[nH]1 (stereo not given) | inactive | 
23 | CCCCNS(=O)(=O)c1ccccc1 | inactive | 
24 | COc1cccc2c1C(=O)c1c(O)c3c(c(O)c1C2=O)C[C@@](O)(C(=O)CO)C[C@@H]3O[C@H]1C[C@H](N)[C@H](O)[C@H](C)O1 | inactive | 
25 | Cc1ccc(C)c(O)c1C | inactive | 
26 | CC1=CCC(C(C)(C)O)CC1 (stereo not given) | inactive | 
27 | O=P(O)(O)O | inactive | 
28 | CCC(C)CO (stereo not given) | inactive | 
29 | O=C(c1ccccc1)c1ccc(O)cc1O | inactive | 
30 | O=CCc1ccccc1 | inactive | 
31 | Nc1ccc(S(=O)(=O)Nc2cnc3ccccc3n2)cc1 | inactive | 
32 | C#C[C@]1(O)CC[C@H]2[C@@H]3CCC4=Cc5oncc5C[C@]4(C)[C@H]3CC[C@@]21C | 89.8 µM (active) | 
33 | C=C(C)C(=O)OCCOC(=O)C(=C)C | inactive | 
34 | COc1ccc(C(=O)CC(=O)c2ccc(C(C)(C)C)cc2)cc1 | inactive | 
35 | CC1=CC2C3CC(C=C3C)C2C1 (stereo not given) | inactive | 
36 | C[C@]12CCC(=O)C=C1CC[C@@H]1[C@@H]2C(=O)C[C@@]2(C)[C@H]1CC[C@]2(O)C(=O)CO | inactive | 
37 | O=C(Nc1ccc([N+](=O)[O-])cc1Cl)c1cc(Cl)ccc1O | 2.84 µM (active) | 
38 | Cc1cccc(C(=O)O)c1 | inactive | 
39 | C=CC(C)(CCC=C(C)C)OC(C)=O (stereo not given) | inactive | 
40 | O=CCCCC=O | inactive | 
